Compounds with a hit are over-represented: about 2.4% of the library has one in this group of screens.
D2 ag-1: human D2 receptor agonism in beta-arrestin assay; DiscoveRx PathHunter D2 beta-arrestin, luminescence, 90 min; 100% = 57 uM dopamine signal; P14416; activation, % (concentration not given with the values); 360,000 compounds, 0.084% hits; in the data active = activation above about 40%; inconclusive = between about 15% and that limit
Target sequence (P14416 whole entry, looked up): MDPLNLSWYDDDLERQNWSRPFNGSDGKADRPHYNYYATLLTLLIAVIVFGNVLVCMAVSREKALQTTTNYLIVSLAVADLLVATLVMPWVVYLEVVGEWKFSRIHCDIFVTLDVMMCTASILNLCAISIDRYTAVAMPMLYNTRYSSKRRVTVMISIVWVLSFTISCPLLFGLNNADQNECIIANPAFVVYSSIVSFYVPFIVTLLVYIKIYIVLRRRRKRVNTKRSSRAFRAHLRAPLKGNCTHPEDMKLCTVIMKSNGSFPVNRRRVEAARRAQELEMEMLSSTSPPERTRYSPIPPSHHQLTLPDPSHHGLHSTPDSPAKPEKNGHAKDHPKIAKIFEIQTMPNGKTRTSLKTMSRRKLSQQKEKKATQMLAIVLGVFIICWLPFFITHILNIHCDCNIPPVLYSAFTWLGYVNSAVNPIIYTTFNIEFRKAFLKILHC
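DiscoveRx PathHunter D2 beta-arrestin cells (2,100/well) attached overnight, then compound-stimulated 90 min at 37 C in HBSS/10 mM HEPES/0.1% Tween-20 buffer; beta-galactosidase complementation read by luminescence after 1 h at ambient temperature. Dopamine 57 uM final (EC100) as control.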
D2 PAM-1: D2 dopamine receptor (human) potentiation; potentiation, % at 10 µM; 340,000 compounds, 0.34% hits; HEK293 T-REx D2, calcium flux, EC20 dopamine potentiation;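 active = potentiation over 3 SD above the plate norm, cut at about 30% in these data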
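Primary screen. Calcium kinetics in induced HEK293 T-REx D2 cells: compound pre-addition 180 s, EC20 dopamine, 180 s more.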
D2 antagonist: antagonists of human D2 dopamine receptor; P14416; HEK293 TREx D2 cells, calcium flux, dopamine EC80; inhibition, % at 10 µM; 340,000 compounds, 2% hits; AID 485344; in the data active = inhibition above about 30%; inactive = below that, where a call was filed
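Read-out: kinetic calcium fluorescence (1 cycle/s) in inducible HEK293 T-REx D2 cells after an EC80 dopamine addition that followed 180 s compound preincubation. Loss of the dopamine response indicates antagonism.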
D2 ag-2: agonists of human D2 dopamine receptor | P14416 | HEK293 T-REx D2 cells, calcium flux agonist mode | activation, % at 2 µM | 340,000 compounds, 0.53% hits | AID 485358;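 active = activation over 3 SD above normal in the single-dose calcium agonist read, cut at about 30% in these data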
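Calcium-flux readout, 1 cycle/sec over 180 s following compound pin transfer, in inducible HEK293 Trex D2 cells (force-coupled); dopamine controls included. Positive calcium responses during this window marked compounds as potential agonists.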
D2 PAM-2: potentiates the human D2 dopamine receptor allosterically | DiscoveRx D2 beta-arrestin cells, luminescence, 90 min; 100% = 57 uM dopamine signal | AID 624464 | potentiation, % (test concentration not listed) | 360,000 compounds, 0.23% hits; in the data active = potentiation above about 50%; inconclusive = mostly about 30% to 49%
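D2 cells co-treated with compound plus 50 nM dopamine (EC20) for 90 min at 37 deg C to detect potentiation. Beta-arrestin recruitment was read as enzyme-fragment luminescence after 1 h at ambient temperature. Full response was set by 57 uM dopamine.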
Hits are given with their value; n = inactive; u = inconclusive; x = no result given.

SMILES	D2 ag-1	D2 PAM-1	D2 antagonist	D2 ag-2	D2 PAM-2
Cc1ccccc1OCC(=O)N1CCN(CCc2ccccn2)CC1	x	n	x	n	x
Cn1c(O)c(C=Nc2ccc(F)cc2)c(=O)[nH]c1=O	n	n	35.3	n	n
Cc1ccc(NC(=O)N(Cc2ccc3c(c2)OCO3)C2CCN(Cc3ccccc3)CC2)cc1Cl	x	x	x	n	x
Clc1ccc(C(OCCN2CCCCC2)c2ccccc2)cc1 (configuration not stated)	n	n	43	n	n
CCc1ccc(-c2nn(Cc3ccccc3)cc2C=O)cc1	n	n	35.0	n	n
N#CC(C#N)=Cc1ccc(O)c(O)c1	n	n	n	n	n
Cc1ccccc1C1=NCC(=S)Nc2ccc(Cl)cc21	n	n	40.7	n	n
CN1/C(=C\C=C2C(=O)NC(=O)NC2=O)C(C)(C)c2ccccc21	n	x	n	49.7	n
COc1ccc2c(c1OC)CN1CCc3cc4c(cc3C1C2)OCO4 (configuration not stated)	n	n	86.2	n	n
O=c1[nH]c2ccccc2n1C1CCN(CCCC(c2ccc(F)cc2)c2ccc(F)cc2)CC1	n	n	87	n	n
CN1/C(=C\C=C\C2=[N+](C)c3ccc4ccccc4c3C2(C)C)C(C)(C)c2ccccc21	x	n	39	n	x
COc1ccc(OC)c(CN2CCCC(C(=O)c3sccc3C)C2)c1 (configuration not stated)	n	n	51.2	n	n
CCOc1ccc(CN2CCN(C(=O)Cc3ccccc3)CC2)cc1	n	n	n	n	n
COc1ccc(OCC(=O)N2CCN(Cc3cc(=O)n4nc(-c5ccc(OC)cc5)sc4n3)CC2)cc1	x	n	x	n	x
CCN(CC)c1ccc(CN2CC=C(c3ccc(F)cc3)CC2)cc1	n	n	40.7	n	n
CCOC(=O)c1ccc(NC(=O)c2c(O)[nH]c(=O)[nH]c2=O)cc1	n	n	n	54	n
Cc1cccc(N2CCN(Cc3ccc4c(c3)OCO4)CC2)c1C	n	n	66.2	n	n
Cc1ccc(-c2nc(CN3C(=O)CN=C(c4ccccc4)c4ccccc43)c(C)o2)cc1	x	n	x	x	x
Cc1cccc(OCC(=O)N2CCN(Cc3cc(=O)n4nc(-c5ccccc5Cl)sc4n3)CC2)c1	x	n	x	n	x
CC(C)(C)c1ccc(C(=O)C2CCCN(C3CCC3)C2)cc1 (configuration not stated)	n	n	37.5	n	n
Cc1ccccc1-n1c(/C=C/c2ccc(O)cc2)nc2ccccc2c1=O	x	n	x	n	x
Cc1ccc(-n2c(/C=C/c3ccccc3)nc3ccccc3c2=O)cc1Cl	x	n	x	n	x
Cc1ccc(OCC(=O)N2CCN(Cc3ccc(F)cc3)CC2)cc1	x	n	x	n	x
Cc1cccc(Cn2cccc(C(=O)Nc3ccc(F)cc3F)c2=O)c1	x	n	x	n	x
Cc1ccc(OCC(=O)Nc2ccc(Cl)cc2C(=O)c2ccccc2)cc1C	x	n	x	x	x
SMILES	D2 ag-1	D2 PAM-1	D2 antagonist	D2 ag-2	D2 PAM-2
CN1CCN(c2nc(N)c(Br)c(Cl)n2)CC1	n	n	68.6	n	n
COc1ccc(C(c2c(O)c3ccccc3oc2=O)c2c(C)n(C)n(-c3ccccc3)c2=O)cc1 (configuration not stated)	n	n	93.3	n	n
CSc1ccc(CN2CCN(C(=O)Cc3ccccc3)CC2)cc1	n	x	x	x	n
Cc1cccc(-c2nc(CN3C(=O)CN=C(c4ccccc4)c4ccccc43)c(C)o2)c1	x	n	x	n	x
NS(=O)(=O)OC(CCc1ccccc1)C(Cl)(Cl)Cl (configuration not stated)	n	n	38	n	n
Cc1cccc(OCC(=O)N2CCN(CCc3ccccn3)CC2)c1	x	n	x	n	x
Cc1ccc(Cn2cccc(C(=O)Nc3cc(C)on3)c2=O)cc1	x	n	x	n	x
CCOC(=O)c1ccccc1C(=O)OCC	n	x	x	x	n
O=[N+]([O-])c1cccc(CN2CCN(Cc3ccc(Cl)cc3)CC2)c1	n	n	50.5	n	n
Cc1cccc(-n2nc(C)c3c2NC(=O)CSC3c2ccccc2Cl)c1 (configuration not stated)	x	n	x	n	x
COc1ccc(CN2CC=C(c3ccc(F)cc3)CC2)cc1Br	n	n	62.9	n	n
Cc1ccc(CNC(=O)CCCn2c(=O)c3sccc3n(CC(=O)Nc3c(C)cccc3C)c2=O)cc1	x	n	x	x	x
CC1CCC2C(C)C(=O)OC3OC4(C)CCC1C32OO4 (configuration not stated)	u	n	n	n	62.4
COc1cccc(CNCCc2c[nH]c3ccccc23)c1OC	n	n	52.2	n	n
Cc1ccc2c(c1)C1CN(C)CCC1N2S(=O)(=O)c1ccccc1 (configuration not stated)	n	n	44	n	n
COc1ccc(N2CCN(CCc3ccncc3)CC2)cc1	n	x	n	n	n
O=C(COc1cc(Cl)ccc1Cl)Nc1ccc(Cl)cc1C(=O)c1ccccc1	x	n	x	n	x
COc1ccccc1N1CCN(Cc2ccc3c(c2)OCO3)CC1	n	x	x	x	n
O=c1c2ccccc2nc(/C=C/c2cccc3ccccc23)n1-c1ccc(Cl)cc1	x	n	x	x	x
COc1cc(OC)cc(C(=O)Nc2ccc(Cl)cc2C(=O)c2ccccc2Cl)c1	x	n	x	n	x
Cc1cc(OCC(=O)N2CCN(CCc3ccncc3)CC2)cc(C)c1Cl	x	n	x	x	x
Cc1cccc(C2CC(=O)Oc3c2c(=O)oc2ccccc32)c1 (configuration not stated)	x	n	x	x	x
OC(CNC1CCCCC1)C(F)(F)F (configuration not stated)	n	n	40	n	n
C1=C(CCNCc2ccccc2)CCCC1	n	n	39	n	n
O=C(CNC(=O)c1ccc(Cl)cc1)Nc1ccc(Br)cc1C(=O)c1ccccc1	n	n	34	n	n
SMILES	D2 ag-1	D2 PAM-1	D2 antagonist	D2 ag-2	D2 PAM-2
Cc1ccccc1-n1c(C)nc2ccccc2c1=O	n	30.9	n	n	n
O=c1c2ccccc2nc(/C=C/c2ccccc2F)n1-c1cccc(O)c1	x	n	x	x	x
O=C1CC(c2ccccc2Br)c2c(c3ccccc3oc2=O)O1 (configuration not stated)	x	n	x	n	x
CCCN1CCc2cccc3c2[C@H]1Cc1ccc(O)c(O)c1-3	121	x	x	x	136
CN1C(=O)C(=Cc2cn(CC(=O)N3CCCC3)c3ccccc23)C(=O)N(C)C1=O	n	30.7	30.2	n	n
O=C(CNC(=O)c1cccc(Cl)c1)Nc1ccc(Br)cc1C(=O)c1ccccc1	n	n	n	n	n
Cc1ccsc1C(=O)C1CCCN(Cc2cc(C(C)C)n[nH]2)C1 (configuration not stated)	n	n	80.4	n	n
COC(=O)CC1=C(C(=O)OC)C2(C(=O)Nc3c(C)cccc32)C(C#N)=C(N)O1 (configuration not stated)	n	n	n	n	69.8
CC1CCC2[C@@H](C)C(=O)OC3O[C@]4(C)CCC1C32OO4 (some centres not stated)	u	x	x	x	53.0
COc1cccc(O)c1CN1CCCC(C(=O)c2sccc2C)C1 (configuration not stated)	n	n	n	n	n
